Inhibition data for 16 molecules are collected here from ChEMBL document CHEMBL1961873, “Compounds: GSK PKIS; Assays: Nanosyn kinase panel” (2012).

Molecules are shown by their SMILES.
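Further: values are the mean percent inhibition of CK1a, averaged over measurements.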

For this experiment, the target named is Casein kinase I isoform alpha (Homo sapiens) (UniProt P48729). To be noted: at 0.1 µM.
Casein kinase I isoform alpha (Homo sapiens), sequence (P48729 2-337 limits assumed): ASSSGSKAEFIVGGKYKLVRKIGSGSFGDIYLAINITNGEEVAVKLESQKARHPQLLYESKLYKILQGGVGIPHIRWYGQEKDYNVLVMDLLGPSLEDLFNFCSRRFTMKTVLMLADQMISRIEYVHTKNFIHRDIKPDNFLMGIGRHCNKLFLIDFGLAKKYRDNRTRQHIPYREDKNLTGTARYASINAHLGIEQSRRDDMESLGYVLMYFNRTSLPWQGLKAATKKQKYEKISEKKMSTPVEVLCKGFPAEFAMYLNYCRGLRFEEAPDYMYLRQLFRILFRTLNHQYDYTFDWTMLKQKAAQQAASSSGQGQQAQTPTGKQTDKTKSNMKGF
By inhibition is commonly meant the drop in the measured response relative to a control, in per cent. Turning to `COc1ccc2ncn(-c3cc(O[C@H](C)c4ccccc4Cl)c(C(N)=O)s3)c2c1`, the inhibition was 2.14%.
Next, `C#Cc1cccc(Nc2ncnc3ccc(OCCCCNCCS(C)(=O)=O)cc23)c1`: 2.51%; `NS(=O)(=O)c1ccc(Nc2cc(-c3ccc(O)c(F)c3)n[nH]2)cc1`: -2.61%; `C[C@@H](Oc1cc(-n2cnc3ccc(OCC4CCN(C)CC4)cc32)sc1C(N)=O)c1ccccc1Cl`: 5.44%.
In the case of `Fc1ccc(-c2ncn(CCCN3CCOCC3)c2-c2ccncc2)cc1`, the inhibition came to 2.04%.
Turning to `NS(=O)(=O)c1ccc(N/N=C2\C(=O)Nc3ccc(C(=O)NCCCn4ccnc4)cc32)cc1`, the inhibition worked out at 3.95%.
Turning to `COc1ccc2cc(-c3c(-c4ccncc4)nc(-c4ccc(S(C)(=O)=O)cc4C)n3C)ccc2c1`, the inhibition was 2.38%.
Next, `Clc1ccc(CNc2nccc(-c3cnn4ncccc34)n2)cc1`: 2.75%.
Consider `COC(=O)Nc1nc2ccc(Sc3ccc(NC(=O)Nc4cc(C(F)(F)F)ccc4F)cc3)cc2[nH]1`, for which the inhibition was -0.33%.
`Fc1ccc(-c2ncn(C3CCNCC3)c2-c2ccnc(Oc3ccc4c(c3)OCO4)n2)cc1`: the inhibition amounted to 6.52%.
Consider `Cc1ccc(C(=O)NC(C)C)cc1-c1ccc(C(=O)NCC2CC2)cc1`, for which the inhibition is -3.83%.
Turning to `CCS(=O)(=O)c1ccc(OC)c(Nc2ncc(-c3ccccc3Cl)o2)c1`, the inhibition is 0.11%.
In the case of `NC(=O)c1cc(-c2ccncc2)cc(-c2ccccc2)c1N`, the inhibition is 4.55%.
On to `c1ccc(-c2n[nH]cc2-c2ccnc(-c3ccc(OCCN4CCOCC4)cc3)c2)nc1`, for which the inhibition came to 0.38%.
For `Cc1ccc(C(=O)NC2CCC2)cc1-c1ccc(C(=O)NCC2CC2)cc1`, the inhibition is 3.36%.
Regarding `CN(c1ccc(NC(=O)Nc2c(Cl)cccc2Cl)cc1)c1ccnc(Nc2cccc(CS(C)(=O)=O)c2)n1`, the inhibition is 1.15%.
